# Data taken from PubChem BioAssay (NCI).
# This is part of a sample that, as a whole, favours compounds with a hit. Of some 83,000 tested, about 20% had one in any assay.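 48-hour exposure, single concentration, 96-well plates; percent growth endpoint where 0 means no net growth. Active: below 10.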 Values without a mark were called inactive. Activity calls are given as the source filed them.
# What was measured:
# Test in all cases: NCI-60 one-dose screen, 48 h (100 = growth as untreated, 0 = no growth, -100 = all killed)
# HCT-15 colon = conditions: 10 µM unless noted
# HT29 colon = conditions: 10 µM unless noted
# SNB-75 CNS = conditions: 10 µM unless noted
# SNB-19 CNS = conditions: 10 µM unless noted
# U251 CNS = conditions: 10 µM unless noted
# SK-MEL-5 melanoma = conditions: 10 µM unless noted
# UACC-62 melanoma = conditions: 10 µM unless noted
# LOX IMVI melanoma = conditions: 10 µM
# SK-MEL-28 melanoma = conditions: 10 µM unless noted
# SK-MEL-2 melanoma = conditions: 10 µM unless noted
# EKVX NSCLC = conditions: 10 µM unless noted
# SN12C renal = conditions: 10 µM unless noted
# UO-31 renal = conditions: 10 µM unless noted
# TK-10 renal = conditions: 10 µM unless noted
# ACHN renal = conditions: 10 µM unless noted
# CAKI-1 renal = conditions: 10 µM unless noted
# A498 renal = conditions: 10 µM unless noted
# CCRF-CEM leukemia = conditions: 10 µM unless noted
# MOLT-4 leukemia = conditions: 10 µM unless noted
# PC-3 prostate = conditions: 10 µM unless noted
Compound,growth (HCT-15 colon),growth (HT29 colon),growth (SNB-75 CNS),growth (SNB-19 CNS),growth (U251 CNS),growth (SK-MEL-5 melanoma),growth (UACC-62 melanoma),growth (LOX IMVI melanoma),growth (SK-MEL-28 melanoma),growth (SK-MEL-2 melanoma),growth (EKVX NSCLC),growth (SN12C renal),growth (UO-31 renal),growth (TK-10 renal),growth (ACHN renal),growth (CAKI-1 renal),growth (A498 renal),growth (CCRF-CEM leukemia),growth (MOLT-4 leukemia),growth (PC-3 prostate)
C#C[C@]1(O)CC[C@H]2[C@@H]3CC=C4c5sc(-c6ccc(O)c(O)c6)nc5CC[C@]4(C)[C@H]3CC[C@@]21C,-82.2% (active),-80.2% (active),-81.4% (active),-89.4% (active),-94.3% (active),-98.4% (active),-74.7% (active),-92.9% (active),-80.3% (active),-97.9% (active),-74.4% (active),-89.5% (active),-93.8% (active),-44.9% (active),-88.9% (active),-51.2% (active),-88.5% (active),-27.9% (active),-48% (active),
O=C(Cn1nc(-c2ccccc2)ccc1=O)N/N=C/c1ccc(N2CCOCC2)cc1,97.2%,113%,96.4%,89.9%,93.2%,92.4%,83.7%,102%,104%,98.1%,95.3%,94.9%,75.8%,103%,95.7%,90.8%,84%,92.5%,98.1%,
CCOP(=O)(OCCCl)c1nc(-c2ccc(C)cc2)oc1NCc1ccccc1 (centres undefined),57.6%,81.7%,69.9%,65.8%,74.6%,,60.4%,,108%,87%,67.2%,70.4%,52.5%,100%,,49.5%,99.3%,72.4%,43.6%,44.4%
COCOc1ccc2c(=O)c(C)c(C(=O)N[C@@H](Cc3ccccc3)C(O)C(=O)NCCc3ccc(OC)cc3)oc2c1 (some centres undefined),102%,113%,125%,96%,106%,,102%,,124%,118%,111%,95.2%,-20.1% (active),116%,114%,101%,136%,105%,94.8%,110%
CC1=C(C(=O)OCc2ccccc2)C(c2ccc(-n3cncn3)cc2)n2c(nc3ccccc32)N1 (centres undefined),33.1%,24.7%,47.9%,66.9%,63.4%,39.7%,16.2%,,66.5%,80.6%,48.4%,72.9%,51.6%,89.7%,51.3%,42.8%,79.8%,16.1%,,
CCOC(=O)C1=C(N)N(c2ccccc2)C2=C(C(=O)CC(C)(C)C2)C1c1ccc(N2CCOCC2)cc1 (centres undefined),97.8%,112%,91.4%,92.9%,98.7%,,83%,93.2%,107%,97.4%,95.4%,95.7%,,108%,96.7%,82.1%,110%,105%,99.2%,94.6%
NC(=S)Nc1cccc(NC(N)=S)c1,95.1%,113%,97.6%,88.3%,88.8%,,70.5%,,104%,112%,101%,81.9%,70%,107%,96.3%,79.7%,101%,96.4%,89.7%,102%
COc1ccc(NC(=O)Cn2c(O)c(N=Nc3ccc(S(N)(=O)=O)cc3)c3ccccc32)cc1,79%,-2.87% (active),59.7%,23%,-32.5% (active),62.3%,20.7%,,26.7%,50.6%,62%,60%,84.1%,75.9%,35.2%,27.4%,103%,85.3%,73.6%,
CSc1ccc(NC(=O)c2ccc3nn(/C(C#N)=C/c4ccccn4)nc3c2)cc1,-72.1% (active),-86.1% (active),35.1%,-75.7% (active),,-92.8% (active),-96.3% (active),,-98.4% (active),-89.9% (active),-99% (active),-65.7% (active),-99% (active),,-95.3% (active),-90.9% (active),-33.9% (active),-47.8% (active),-20.4% (active),-73.7% (active)
CC(=O)Nc1ccc(C(=O)NC(=S)Nc2ccc(S(N)(=O)=O)cc2)cc1,106%,92.6%,78.1%,98.4%,,88.3%,86.9%,,97%,97.1%,90.1%,91.7%,80.7%,89.1%,102%,87.9%,104%,100%,111%,97.9%
Cc1cc2c(cc1Cl)C(=O)/C(=C/c1ccccc1)O2,13.3%,38.6%,52.5%,34.6%,,-75.4% (active),29.3%,,49.9%,41%,-7.97% (active),-68.8% (active),-80.4% (active),56%,-83.1% (active),-81.1% (active),115%,4.91% (active),0.549% (active),29.8%
Cc1cc2nc3c4ccccc4n(CC4=NCCN4)c3nc2cc1C,0.357% (active),-74.3% (active),25.1%,15.8%,,-91.7% (active),-91.2% (active),,-93.5% (active),66.7%,60.4%,-6.68% (active),-95.2% (active),64.4%,-100% (active),-70% (active),63.8%,,-19.4% (active),
Cn1cc(-c2nnc(N)nc2-c2c[nH]c3ccc(Br)cc23)c2cc(Br)cnc21,22.4%,16.6%,32%,65.5%,,68%,46.3%,58.7%,43.6%,35.4%,64.3%,63%,42.4%,37.7%,61.3%,33%,39.4%,28%,11.7%,38.5%
COc1ccc(C(=O)/C=C/c2cccnc2)cc1S(N)(=O)=O,4.61% (active),24%,64.2%,45.4%,,,74.8%,-15.3% (active),65.7%,104%,63.3%,37.7%,28%,66.8%,50.7%,52.6%,103%,5.54% (active),,78.4%
COc1cccc(-c2nc(Nc3ccc(S(N)(=O)=O)cc3)c3ccccc3n2)c1,5.48% (active),13.8%,61.1%,50.4%,,25.6%,37.5%,24.8%,47.3%,46.6%,45.5%,44.6%,17.4%,47.3%,,25.2%,23.9%,18.7%,,29.3%
COc1cc2oc(-c3cccc(C(=O)Nc4ccc(Cl)cc4)c3)cc(=O)c2c(OCCNC(=O)[C@H](CO)NC(=O)OC(C)(C)C)c1OC,16.5%,-26.9% (active),74.5%,29.7%,,-75.2% (active),7.14% (active),-67.5% (active),-23.8% (active),-1.01% (active),24.1%,16.4%,23.6%,42.6%,13.5%,19.1%,71.9%,8.05% (active),5.42% (active),12.9%
COc1c(F)ccc(C(=O)Nc2ccc3nc(NC(=O)C4CCCN(S(=O)(=O)C5CC5)C4)sc3c2)c1F (centres undefined),34%,44.1%,56.3%,63.5%,,-43.8% (active),44.7%,24.5%,56.2%,54.9%,31.5%,65%,43.1%,74.5%,47%,46.6%,76%,18%,3.08% (active),39.1%
